This assay addresses Torsin-1A-interacting protein 1 (Homo sapiens) (UniProt Q5JTV8). Kind of assay: compound microarray binding of lysate hLAP1 – cell lysate, small-molecule microarray, COS7 lysate, 635/667 nm fluorescence, primary screen (AID 1116). The note with it: 635 nm fluorescence, higher = more signal.
Sequence of Torsin-1A-interacting protein 1 (Homo sapiens) (Q5JTV8 whole entry, looked up): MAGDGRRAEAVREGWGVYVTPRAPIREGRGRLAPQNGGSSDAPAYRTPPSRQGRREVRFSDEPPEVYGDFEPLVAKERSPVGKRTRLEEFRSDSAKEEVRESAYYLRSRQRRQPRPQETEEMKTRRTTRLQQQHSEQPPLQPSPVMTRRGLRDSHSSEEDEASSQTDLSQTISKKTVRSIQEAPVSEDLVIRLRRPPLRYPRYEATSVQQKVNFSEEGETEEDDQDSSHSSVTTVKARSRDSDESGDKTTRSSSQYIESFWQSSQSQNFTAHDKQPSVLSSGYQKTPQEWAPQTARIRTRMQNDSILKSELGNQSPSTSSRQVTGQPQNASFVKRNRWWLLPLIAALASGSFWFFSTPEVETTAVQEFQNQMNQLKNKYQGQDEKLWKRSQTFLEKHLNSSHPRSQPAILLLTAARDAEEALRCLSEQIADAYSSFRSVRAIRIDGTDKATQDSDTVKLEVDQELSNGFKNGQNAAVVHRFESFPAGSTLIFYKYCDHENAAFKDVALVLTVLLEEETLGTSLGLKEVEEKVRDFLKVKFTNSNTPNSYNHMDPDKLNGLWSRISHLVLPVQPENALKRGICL
`NC(=O)NCC#Cc1ccc2c(c1)[C@]1(C(=O)N2)[C@H](C(=O)Nc2nc3ccccc3s2)[C@H]2C(=O)O[C@H](c3ccccc3)[C@H](c3ccccc3)N2[C@@H]1c1ccc(OCCO)cc1` showed a composite z-score of 0.281. For the compound `CC(C)C(=C=CC[C@@H](O)c1ccccc1OCCO)C[C@@H](O)c1cc(Cl)cc(Cl)c1O`, the composite z-score is -0.197. In turn, `COC(=O)[C@@H]1N=C(c2ccc(OCCCO)cc2)O[C@@H]1c1ccccc1CN=[N+]=[N-]` showed a composite z-score of 0.609. As for `COc1cc2c(cc1O)C(C1CC1)N(Cc1ccc([N+](=O)[O-])o1)CC2` (configuration not stated), the composite z-score came out at 1.04. Take `COc1ccc(NN2C(C(O)c3cc(C(F)(F)F)cc(C(F)(F)F)c3)C=CC3C(=O)N(C4CCCCC4)C(=O)C32)cc1` (configuration not stated): the composite z-score was determined as 1.06. As for `C=CCC(OC(C)=O)[C@@H]1[C@@H](N(Cc2ccc(-c3ccccc3)cc2)C(=O)c2ccc(-c3ccccc3)cc2)c2cc(OCCCO)ccc2N1C(=O)c1ccc2ccccc2n1` (some centres not stated), the composite z-score is 0.276.

As to `O=C(NCC(F)(F)F)[C@@H]1c2ccccc2C(=O)N(CC23CC4CC(CC(C4)C2)C3)[C@H]1c1ccc(CO)cc1`, the composite z-score is 0.613.

The values above are taken from PubChem BioAssay.
